{"source": "the supplement of paper PMC8728848", "binders": {"B1": {"name": "EPL1 (Trichoderma atroviride), A0PCX2 (protein)", "chain": "MQLSNLFKLALFTAAVSADTVSYDTGYDDASRSLTVVSCSDGTNGLITRYHWQTQGQIPRFPYIGGAQAVAGWNSPNCGTCWKLTYSGKTIYVLAIDHTAAGFNIGLDAMNALTNGNAVALGRVSATASQVAVSNCGL"}}, "test_in_all_cases": "glycan array binding signal (z-score within array); higher = stronger binding", "settings_in_all_cases": "glycan notation: IUPAC condensed, linker removed", "key": {"[1]": {"molecular_target": "GlcNAc(b1-2)[GlcNAc(b1-6)]Man(a1-6)[GlcNAc(b1-4)][GlcNAc(b1-2)Man(a1-3)]Man(b1-4)GlcNAc(b1-4)GlcNAc", "summary_of_the_method": "(§1)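 The binding signal is a Z-score computed within each array. Data were drawn from 3228 arrays in the Consortium for Functional Glycomics database, restricted to those with a known protein sequence. Scores were averaged over arrays of the same protein sequence at different concentrations or buffers, and over linkers, and negative values can be taken as non-binding.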"}, "[2]": {"molecular_target": "GlcNAc(b1-3)Gal(b1-4)GlcNAc(b1-3)Gal(b1-4)GlcNAc(b1-2)Man(a1-3)[GlcNAc(b1-3)Gal(b1-4)GlcNAc(b1-3)Gal(b1-4)GlcNAc(b1-2)Man(a1-6)]Man(b1-4)GlcNAc(b1-4)GlcNAc", "summary_of_the_method": "as §1"}, "[3]": {"molecular_target": "GlcNAc(b1-3)Gal(b1-4)GlcNAc(b1-3)Gal(b1-4)GlcNAc(b1-3)Gal(b1-4)GlcNAc(b1-2)Man(a1-3)[GlcNAc(b1-3)Gal(b1-4)GlcNAc(b1-3)Gal(b1-4)GlcNAc(b1-3)Gal(b1-4)GlcNAc(b1-2)Man(a1-6)]Man(b1-4)GlcNAc(b1-4)[Fuc(a1-6)]GlcNAc", "summary_of_the_method": "as §1"}, "[4]": {"molecular_target": "GlcNAc(b1-3)Gal(b1-4)GlcNAc(b1-3)Gal(b1-4)GlcNAc(b1-3)Gal(b1-4)GlcNAc(b1-2)[GlcNAc(b1-3)Gal(b1-4)GlcNAc(b1-3)Gal(b1-4)GlcNAc(b1-3)Gal(b1-4)GlcNAc(b1-6)]Man(a1-6)[GlcNAc(b1-3)Gal(b1-4)GlcNAc(b1-3)Gal(b1-4)GlcNAc(b1-3)Gal(b1-4)GlcNAc(b1-2)Man(a1-3)]Man(b1-4)GlcNAc(b1-4)[Fuc(a1-6)]GlcNAc", "summary_of_the_method": "as §1"}, "[5]": {"molecular_target": "Man(a1-2)Man(a1-2)Man(a1-3)Man", "summary_of_the_method": "as §1"}, "MurNAc(b1-4)GlcNAc": {"molecular_target": "MurNAc(b1-4)GlcNAc", "summary_of_the_method": "as §1"}, "[6]": {"molecular_target": "Neu5Ac(a2-3)Gal(b1-3)GlcNAc(b1-2)Man", "summary_of_the_method": "as §1"}, "[7]": {"molecular_target": "Neu5Ac(a2-3)Gal(b1-4)GlcNAc(b1-2)Man(a1-3)[GlcNAc(b1-4)][Neu5Ac(a2-3)Gal(b1-4)GlcNAc(b1-2)Man(a1-6)]Man(b1-4)GlcNAc(b1-4)GlcNAc", "summary_of_the_method": "as §1"}, "[8]": {"molecular_target": "Neu5Ac(a2-3)Gal(b1-4)GlcNAc(b1-6)[Neu5Ac(a2-3)Gal(b1-3)]GalNAc", "summary_of_the_method": "as §1"}, "[9]": {"molecular_target": "Neu5Ac(a2-3)Gal(b1-4)[Fuc(a1-3)]GlcNAc(b1-2)Man", "summary_of_the_method": "as §1"}, "[10]": {"molecular_target": "Neu5Ac(a2-3)Gal(b1-4)[Fuc(a1-3)]GlcNAc(b1-3)GalNAc", "summary_of_the_method": "as §1"}, "[11]": {"molecular_target": "Neu5Ac(a2-3)Gal(b1-4)[Fuc(a1-3)]GlcNAc(b1-6)[Neu5Ac(a2-3)Gal(b1-3)]GalNAc", "summary_of_the_method": "as §1"}, "[12]": {"molecular_target": "Neu5Ac(a2-3)GalNAc(b1-4)GlcNAc", "summary_of_the_method": "as §1"}, "Neu5Ac(a2-6)Gal": {"molecular_target": "Neu5Ac(a2-6)Gal", "summary_of_the_method": "as §1"}, "[13]": {"molecular_target": "Neu5Ac(a2-6)Gal(b1-4)GlcNAc(b1-2)Man(a1-3)[GlcNAc(b1-2)Man(a1-6)]Man(b1-4)GlcNAc(b1-4)GlcNAc", "summary_of_the_method": "as §1"}, "[14]": {"molecular_target": "Neu5Ac(a2-6)Gal(b1-4)GlcNAc(b1-2)Man(a1-6)[GlcNAc(b1-2)Man(a1-3)]Man(b1-4)GlcNAc(b1-4)GlcNAc", "summary_of_the_method": "as §1"}, "[15]": {"molecular_target": "Neu5Ac(a2-6)Gal(b1-4)GlcNAc(b1-2)Man(a1-6)[Man(a1-3)]Man(b1-4)GlcNAc(b1-4)GlcNAc", "summary_of_the_method": "as §1"}, "[16]": {"molecular_target": "Neu5Ac(a2-6)Gal(b1-4)GlcNAc(b1-3)Gal(b1-4)GlcNAc(b1-3)Gal(b1-4)GlcNAc(b1-2)Man(a1-3)[Neu5Ac(a2-6)Gal(b1-4)GlcNAc(b1-3)Gal(b1-4)GlcNAc(b1-3)Gal(b1-4)GlcNAc(b1-2)Man(a1-6)]GalNAc", "summary_of_the_method": "as §1"}, "[17]": {"molecular_target": "Neu5Ac(a2-6)Gal(b1-4)GlcNAc(b1-3)Gal(b1-4)[Fuc(a1-3)]GlcNAc(b1-3)Gal(b1-4)[Fuc(a1-3)]GlcNAc", "summary_of_the_method": "as §1"}, "[18]": {"molecular_target": "Neu5Ac(a2-6)Gal(b1-4)GlcNAc6S", "summary_of_the_method": "as §1"}, "Neu5Gc(a2-3)Gal(b1-4)Glc": {"molecular_target": "Neu5Gc(a2-3)Gal(b1-4)Glc", "summary_of_the_method": "as §1"}, "[19]": {"molecular_target": "Neu5Gc(a2-3)Gal(b1-4)GlcNAc(b1-3)Gal(b1-4)GlcNAc(b1-2)Man(a1-3)[Neu5Gc(a2-3)Gal(b1-4)GlcNAc(b1-3)Gal(b1-4)GlcNAc(b1-2)Man(a1-6)]Man(b1-4)GlcNAc(b1-4)GlcNAc", "summary_of_the_method": "as §1"}, "[20]": {"molecular_target": "Neu5Gc(a2-8)Neu5Ac(a2-3)Gal(b1-4)GlcNAc", "summary_of_the_method": "as §1"}}, "note": "Only a selection was taken, and the strongest signals are over-represented in it overall."}
{"binder": "B1", "values": [{"measurement": "glycan array binding signal (z-score)", "setting": "[1]", "value": -0.514}, {"measurement": "glycan array binding signal (z-score)", "setting": "[2]", "value": 0.862}, {"measurement": "glycan array binding signal (z-score)", "setting": "[3]", "value": 0.866}, {"measurement": "glycan array binding signal (z-score)", "setting": "[4]", "value": 0.127}, {"measurement": "glycan array binding signal (z-score)", "setting": "[5]", "value": -0.108}, {"measurement": "glycan array binding signal (z-score)", "setting": "MurNAc(b1-4)GlcNAc", "value": -0.51}, {"measurement": "glycan array binding signal (z-score)", "setting": "[6]", "value": -0.068}, {"measurement": "glycan array binding signal (z-score)", "setting": "[7]", "value": -0.469}, {"measurement": "glycan array binding signal (z-score)", "setting": "[8]", "value": -0.379}, {"measurement": "glycan array binding signal (z-score)", "setting": "[9]", "value": -0.347}, {"measurement": "glycan array binding signal (z-score)", "setting": "[10]", "value": 1.06}, {"measurement": "glycan array binding signal (z-score)", "setting": "[11]", "value": 0.767}, {"measurement": "glycan array binding signal (z-score)", "setting": "[12]", "value": -0.428}, {"measurement": "glycan array binding signal (z-score)", "setting": "Neu5Ac(a2-6)Gal", "value": -0.387}, {"measurement": "glycan array binding signal (z-score)", "setting": "[13]", "value": -0.298}, {"measurement": "glycan array binding signal (z-score)", "setting": "[14]", "value": -0.056}, {"measurement": "glycan array binding signal (z-score)", "setting": "[15]", "value": -0.436}, {"measurement": "glycan array binding signal (z-score)", "setting": "[16]", "value": 0.008}, {"measurement": "glycan array binding signal (z-score)", "setting": "[17]", "value": -0.291}, {"measurement": "glycan array binding signal (z-score)", "setting": "[18]", "value": 0.855}, {"measurement": "glycan array binding signal (z-score)", "setting": "Neu5Gc(a2-3)Gal(b1-4)Glc", "value": -0.246}, {"measurement": "glycan array binding signal (z-score)", "setting": "[19]", "value": 0.362}, {"measurement": "glycan array binding signal (z-score)", "setting": "[20]", "value": -0.344}]}
